# Screening data: PubChem, National Center for Advancing Translational Sciences (NCATS)
# This is one part of a sample in which hits are shown more often than they occur.
# Pf Dd2 inh: Plasmodium falciparum Dd2 growth inhibition. Potency, µM (highest dose often 28.9 µM), for inactives: at the top dose activity, negative = inhibition, actives largely listed as inhibitors. AID 1347417. P. falciparum Dd2 growth, SYBR Green, 72 h. hit rate 4.3% among 120,000; active means well fitted inhibition curve with a large enough effect;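 further: plate controls were DMSO vehicle for no effect and reference drug for full effect; nearly all actives have a fitted effect of over 65% in size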
#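 Infected erythrocytes (Dd2, 0.3% parasitemia, 2.5% hematocrit final) are added to compound in RPMI-1640/Albumax II medium, grown 72 h at 37C in low oxygen, then lysed with saponin/Triton-X containing SYBR Green and read by fluorescence.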
# * = called active by the depositor; i = inactive; [ ] = remark or other dose. Potency means the concentration at half of the fitted maximal effect.
SMILES,Pf Dd2 inh
Cc1nn2c(c1-c1ccccc1C(C)C)N(C(=O)C1CCOCC1)CCC2,i
CCOc1ccc(C(=O)Nc2cc3c(cc2N2CCCC2)n(C)c(=O)c(=O)n3C)cc1OCC,-16%
COCCCNC(=O)c1ccc(Cn2c(SCc3cccc(C)c3)nc3cccnc32)cc1,i
CCc1noc(CC2CCOC3(CCN(S(=O)(=O)c4cccc(OC)c4)CC3)C2)n1 (stereo not given),-23%
CC1(c2noc(-c3ccccn3)n2)CCN(C(=O)CCC(=O)N2CC(=O)Nc3ccccc32)CC1,-17%
C[C@@H](NC(=O)NC1(c2ccccc2)CCOCC1)c1onc(-c2cccnc2)c1C(=O)O,3%
O=C(c1ccc(F)cc1)N1CC(Oc2cccc(-c3nc(-c4ccccc4)no3)c2)C1,1%[5.79 µM]
c1ccc(OCCn2c(COc3ccccc3)nc3ccccc32)cc1,i
CN1CC2(CCCN(CC3CC3)C2)c2cc(C(=O)NCCc3ccccc3)ccc21 (stereo not given),3.2µM*
CCC(CC)NCc1cccnc1Oc1ccccc1,13µM*
CC(C)C[C@@H]1N[C@H](C(=O)NCCN(C)C)Cc2cn(Cc3ccccn3)c3cccc1c23,-19%[44.1 µM]
CN1C(=O)C2(CCN(Cc3ccc(F)cc3)C2)c2ccccc21 (stereo not given),13µM*
O=C(CCCn1ccnc1)N[C@@H]1COCC[C@@H]1OCc1cscn1,1%
O=C(Nc1cccc(Cl)c1)[C@@H]1C[C@@H](c2ccc(F)cc2)N([S+](=O)([O-])c2ccccc2)C1,-3%
Cc1noc2c(-c3cccnc3NCCCn3ccnc3)cc(-c3ccccc3)nc12,10µM*
CCNC(=O)[C@@H]1C[C@H](NC(=O)c2ccco2)CN1C(=O)Cn1nccc1C,-15%
Cc1cnc(C(=O)NC2CCN(C(=O)N3CC4CC(C3)[C@H]3CCCC(=O)N3C4)CC2)cn1 (stereo not given in full),i
COc1ccc(NC(=O)c2ccc3c(c2)OCCN(C2CCC2)C3)cn1,11µM*
c1coc(CN2CCc3c(sc4ncnc(N5CCOCC5)c34)C2)c1,8.9µM*
Cc1cnc(C(=O)N[C@@H]2CCC[C@@H]2C(=O)NCc2ccc(F)cc2)cn1,10%
O=C(c1ccc2c(Cl)c3c(nc2c1)CCCC3)N1CCN(c2ccccc2)CC1,-16%
CN1CC(=O)N(C2CCCNC2)Cc2c(NCCc3ccccn3)ncnc21 (stereo not given),4%
Cc1cc(C)n(CCC(=O)N2CCC(N3C[C@H](O)C[C@H]3C(=O)NC3CCCCC3)CC2)n1,-24%
CCCn1c(C)cnc1CCNC(=O)CCC1CCCC1,2.5µM*
COc1cccc(CN2Cc3cc(NC(=O)c4cccs4)ccc3OCC2=O)c1,i
SMILES,Pf Dd2 inh
Cc1ccccc1C(=O)Nc1ccc2nc(Nc3cccc(C(F)(F)F)c3)cc(C)c2c1,-9%
Cc1ccc(CNC(=O)N2CC(n3cc(C(=O)NCC4CC4)nn3)C2)cc1,23%
CCS(=O)(=O)NC1CCc2nnc(C3CC3)n2CC1 (stereo not given),i
CCOc1ccc(CN2CCOc3ccc(C(=O)NCc4ccccc4F)cc3C2)cc1,i
O=C(NCc1ccccc1)C1Cn2cccc2C(=O)N1Cc1cccnc1 (stereo not given),8%
CCOc1ccc(-c2cc3nc(C4CCN(C(=O)OC(C)(C)C)CC4)c(C(=O)Nc4ccc(C)cc4C)cn3n2)cc1,8.9µM*
COCCN1C(=O)c2ccccc2C(C(=O)NCc2ccco2)C12CCCCC2 (stereo not given),0%
CCN1c2cc(C(=O)N3CCN(c4ccccc4F)CC3)ccc2C(=O)N2CCCCC21 (stereo not given),i
O=C(NCCc1ccccc1)C1Cn2cccc2C(=O)N1Cc1ccccc1 (stereo not given),-20%
COc1ccc(C2c3[nH]c4ccccc4c3CCN2C(=O)CCC2CCCC2)cc1 (stereo not given),0%
CC1=C(c2ccc(Cl)cc2)S(=O)(=O)N=C1N1CCC(C(=O)NCCc2ccco2)CC1,22%
COc1ccccc1CC(=O)N1CCC2(CC1)NC(=O)N(Cc1ccccc1)C2=O,13%
O=C(Cc1ccccn1)NCC1COc2ncncc2C(=O)N1Cc1ccccc1 (stereo not given),-1%[44.1 µM]
O=C(O)CCCC(=O)N1CCN2C(=O)c3cc(-c4ccco4)ccc3NC(=O)[C@@H]2C1,22%[44.1 µM]
Cc1nn(CC(=O)NCc2ccc(N(C)C)cc2)c(=O)c2nc(C(C)C)sc12,i
CC(=O)NC1(C)CCN(Cc2cccc(-c3ccc(N4CCOCC4)cc3)c2)C1 (stereo not given),-3%[44.1 µM]
CCOc1ccc(-c2n[nH]c3c2C(c2cccs2)N(c2ccc(Br)cc2)C3=O)cc1 (stereo not given),3.5µM*
Cn1ccnc1CN1CCN(C(=O)[C@H]2CNC[C@H](C(=O)N3CCOCC3)C2)CC1,0%
Cc1cc(Cl)ccc1S(=O)(=O)N(C)CC1CCOC1 (stereo not given),-21%
COCCN1C(=O)c2cccn2CC1CNC(=O)c1cccc2nccnc12 (stereo not given),-1%
